Counter-ions that a name gives are not always drawn.
target: PARP1 L713F-nLuc biosensor (HCT116) (UniProt P09874); test: PARP1 L713F-nLuc/akaLuc ratio relative to DMSO control (biosensor stabilization) (fold change); higher = more PARP1 biosensor stabilization (target engagement / stabilizer), active = hit call of the paper; details: stock concentration (mM; final µM = stock mM x 1): 10; 24 h
Sequence (P09874 whole entry L713F, looked up): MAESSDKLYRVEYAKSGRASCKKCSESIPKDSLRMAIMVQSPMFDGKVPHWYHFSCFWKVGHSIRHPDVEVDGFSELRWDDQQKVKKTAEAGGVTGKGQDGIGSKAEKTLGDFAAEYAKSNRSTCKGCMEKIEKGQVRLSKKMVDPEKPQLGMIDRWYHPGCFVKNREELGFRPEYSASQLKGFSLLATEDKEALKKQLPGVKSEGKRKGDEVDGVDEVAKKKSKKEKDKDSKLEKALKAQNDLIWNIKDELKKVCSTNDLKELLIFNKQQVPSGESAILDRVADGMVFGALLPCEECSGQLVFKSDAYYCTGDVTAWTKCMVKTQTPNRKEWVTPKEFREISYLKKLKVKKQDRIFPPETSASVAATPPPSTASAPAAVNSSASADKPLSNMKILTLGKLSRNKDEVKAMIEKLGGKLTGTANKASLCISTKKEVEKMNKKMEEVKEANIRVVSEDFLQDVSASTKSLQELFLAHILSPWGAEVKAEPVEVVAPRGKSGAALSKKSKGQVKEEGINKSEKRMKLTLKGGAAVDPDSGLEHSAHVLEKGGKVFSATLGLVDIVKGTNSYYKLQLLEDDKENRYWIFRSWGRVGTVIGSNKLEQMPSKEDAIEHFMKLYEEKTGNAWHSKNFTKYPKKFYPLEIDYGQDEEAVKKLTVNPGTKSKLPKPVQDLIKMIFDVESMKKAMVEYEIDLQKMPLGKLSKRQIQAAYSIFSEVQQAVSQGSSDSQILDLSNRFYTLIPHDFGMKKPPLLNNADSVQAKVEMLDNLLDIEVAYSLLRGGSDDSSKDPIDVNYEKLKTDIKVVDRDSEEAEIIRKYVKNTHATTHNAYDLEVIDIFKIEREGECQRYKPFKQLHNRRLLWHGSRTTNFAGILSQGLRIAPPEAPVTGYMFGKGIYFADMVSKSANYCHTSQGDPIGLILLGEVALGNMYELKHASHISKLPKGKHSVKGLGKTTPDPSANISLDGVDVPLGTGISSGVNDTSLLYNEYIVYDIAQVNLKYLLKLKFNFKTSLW

Row | SMILES | PARP1 L713F-nLuc/akaLuc ratio
1 | C=CC(=O)Nc1cccc(-c2c[nH]cc2CN(C)CCN)c1 | 1.61 (inactive)
2 | CCC1=C[C@@H]2CN(C1)Cc1c([nH]c3ccccc13)[C@@](C(=O)OC)(c1cc3c(cc1OC)N(C)[C@H]1[C@@](O)(C(=O)OC)[C@H](OC(C)=O)[C@]4(CC)C=CCN5CC[C@]31[C@@H]54)C2 [Vinorelbine Tartrate] | 0.576 (inactive)
3 | O=C([C@@H](Cc1cccc(C(F)(F)F)c1)NS(=O)(=O)c1cc(F)c2c(c1)CCNC2)N1CCCC1 [PFI-2 (hydrochloride)] | 0.92 (inactive)
4 | C=CC(=O)Nc1cccc(Oc2nc(Nc3ccc(N4CCN(C)CC4)cc3)nc3ccsc23)c1 | 1.03 (inactive)
5 | COc1ccc2c(=O)c(-c3ccccc3)coc2c1 [7-Methoxyisoflavone] | 0.63 (inactive)
6 | Nc1nc2cc(-c3ccc4ncc(C(=O)N5CCOCC5)n4c3)ccc2o1 [Serabelisib (INK-1117,MLN-1117,TAK-117)] | 1.31 (inactive)
7 | C[C@@H]1C[C@H]2[C@@H]3CCC4=CC(=O)C=C[C@]4(C)[C@@]3(F)[C@@H](O)C[C@]2(C)[C@@]1(O)C(=O)CO [Dexamethasone (DHAP)] | 1.03 (inactive)
8 | CC(C)NC[C@@H](C(=O)N1CCN(c2ncnc3c2[C@H](C)C[C@H]3O)CC1)c1ccc(Cl)cc1 [Ipatasertib (GDC-0068)] | 0.669 (inactive)
9 | COc1ccc(C2CC(c3ccccc3)=NN2c2ccc(S(N)(=O)=O)cc2)cc1 (configuration not stated) | 1.29 (inactive)
10 | CC(C)[C@H]1C(=O)N[C@@H](CCCN=C(N)N)C(=O)NCC(=O)N[C@@H](CC(=O)O)C(=O)N[C@H](Cc2ccccc2)C(=O)N1C | 0.738 (inactive)
11 | Cn1cnc2c(F)c(Nc3ccc(Br)cc3Cl)c(C(=O)NOCCO)cc21 [Selumetinib (AZD6244)] | 0.465 (inactive)
12 | Clc1ccc(-c2csc(NN=C3CCCC3)n2)cc1 | 0.775 (inactive)
13 | CC(C)N(C[C@H]1O[C@@H](n2cnc3c(N)ncnc32)[C@H](O)[C@@H]1O)[C@H]1C[C@@H](CCc2nc3cc(C(C)(C)C)ccc3[nH]2)C1 [Pinometostat] | 0.649 (inactive)
14 | COC(=O)c1ccc2c(c1)[nH]c1ncnc(NCCCN3CCCCC3)c12 | 1.02 (inactive)
15 | Cn1cc(C2=C(c3c4n(c5ccccc35)CCC(CN)C4)C(=O)NC2=O)c2ccccc21 (configuration not stated) [Bisindolylmaleimide X (hydrochloride)] | 0.725 (inactive)
16 | CCCCCCCCCCCCC/C=C/[C@@H](O)[C@H](CO)NC(=O)CCCCCCC [C8-Ceramide] | 0.658 (inactive)
17 | CCCCCCCCCCCCC/C=C/[C@@H](O)[C@@H](N)CO [D-erythro-Sphingosine] | 1.21 (inactive)
18 | O=C(O)c1ccc(Nc2ncc3c(n2)-c2ccc(Cl)cc2C(c2c(F)cccc2F)=NC3)cc1 | 1.87 (inactive)
19 | C=C1CCC[C@]2(C)C=C3OC(=O)C(C)=C3C[C@@H]12 [Atractylenolide I] | 0.934 (inactive)

Row | SMILES | PARP1 L713F-nLuc/akaLuc ratio
20 | C[C@@H]1CN(CC(=O)Nc2ccc3c(c2)Cc2cccc(-c4cc(=O)cc(N5CCOCC5)o4)c2S3)C[C@H](C)O1 | 0.788 (inactive)
21 | O=S(=O)(NCCSSCCNS(=O)(=O)c1cc(Cl)ccc1Cl)c1cc(Cl)ccc1Cl | 1.18 (inactive)
22 | O=C(O)Cn1nnc(-c2ccc(CN(CCCCOc3ccc(CN4CCCC4)cc3)CCc3ccccc3)cc2)n1 | 1.04 (inactive)
23 | CC(C)(C)c1cc(NC(=O)Nc2ccc(-c3cn4c(n3)sc3cc(OCCN5CCOCC5)ccc34)cc2)no1 [Quizartinib (AC220)] | 0.802 (inactive)
24 | NC(=O)c1cccc2cn(-c3ccc([C@@H]4CCCNC4)cc3)nc12 [Niraparib (hydrochloride)] | 4.39 (active)
25 | O=C(c1cc(Cc2n[nH]c(=O)c3ccccc23)ccc1F)N1CC(CNC2CC2)C1 [Venadaparib] | 5.9 (active)
26 | FC(F)(F)c1ccc(CNc2ccc(Cc3c[nH]c4ncc(Cl)cc34)cn2)cn1 [Pexidartinib (PLX3397)] | 0.69 (inactive)
27 | COc1ccc(/C=C/C(=O)NO)c(-c2ccc(-c3ccccc3)cc2)c1 | 0.65 (inactive)
28 | NC(=O)c1cccc2cn(-c3ccc([C@@H]4CCCNC4)cc3)nc12 [Niraparib (MK-4827)] | 6.42 (active)
29 | Cc1nc(NC(=O)N2CCC[C@H]2C(N)=O)sc1-c1ccnc(C(C)(C)C(F)(F)F)c1 [Alpelisib (BYL719)] | 0.761 (inactive)
30 | COCCNCc1ccc(-c2cc3nccc(Oc4ccc(NC(=O)C5(C(=O)Nc6ccc(F)cc6)CC5)cc4F)c3s2)nc1 [Sitravatinib (MGCD516)] | 1.48 (inactive)
31 | O=C(Nc1ccccc1-c1cn2c(CN3CCNCC3)csc2n1)c1cnc2ccccc2n1 [SRT 1720 (Hydrochloride)] | 1.16 (inactive)
32 | O=c1ccoc2cc(O)cc(O)c12 [5,7-Dihydroxychromone] | 1.02 (inactive)
33 | Nc1nc(NC2CC2)cc(-c2cccc(Cl)c2Cl)n1 | 1.94 (inactive)
34 | Cc1cc([C@@H](C)Nc2ccccc2C(=O)O)c2nc(N3CCOCC3)cc(=O)n2c1 | 0.617 (inactive)
35 | Cc1nn2c([nH]c(=O)c3cccnc32)c1C#N | 0.851 (inactive)
36 | O=c1cc(N2CCOCC2)oc2c(-c3ccc4c(c3)OCCO4)csc12 | 0.39 (inactive)
37 | COc1c(CN)cc(CN)cc1OCCCN1Cc2ccccc2C1 [MS31 (trihydrochloride)] | 0.851 (inactive)

Reference: the supplement of paper PMC11624193, “Coupling cellular drug-target engagement to downstream pharmacology with CeTEAM” (Nature Communications, 2024)
